# rCAG binder: binders of r(CAG) RNA repeats, primary screen, biochemical, fluorescence; r(CAG) RNA repeat, TO-PRO-1 dye displacement fluorescence; inhibition, % at 3 µM; hit rate 1.3% among 370,000; AID 651821, 2012;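 active means inhibition above the plate cutoff, the mean of all test compounds on that plate plus 3 SD, cut at about 35% in these data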;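 further: 0% = DMSO alone and 100% = 100 µM mitoxantrone as full dye displacement; higher means more dye released from RNA so lower well fluorescence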
# APOBEC3G inh: APOBEC3G DNA deaminase inhibitors, primary screen, biochemical, fluorescence, single-stranded DNA substrate, uHTS. DNA dC->dU-editing enzyme APOBEC-3G (Homo sapiens), Q9HC16. recombinant A3G, ssDNA deamination FAM/TAMRA fluorescence. inhibition, % at 20 µM. hit rate 0.28% among 330,000. AID 493012, 2011;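 active means inhibition of at least 40% at 20 µM, with no more than 30% in the related APOBEC3A deaminase screen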;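 further: plate controls were DMSO wells with A3G for no effect and wells lacking A3G enzyme for full effect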
# Target sequence (Q9HC16 whole entry, looked up): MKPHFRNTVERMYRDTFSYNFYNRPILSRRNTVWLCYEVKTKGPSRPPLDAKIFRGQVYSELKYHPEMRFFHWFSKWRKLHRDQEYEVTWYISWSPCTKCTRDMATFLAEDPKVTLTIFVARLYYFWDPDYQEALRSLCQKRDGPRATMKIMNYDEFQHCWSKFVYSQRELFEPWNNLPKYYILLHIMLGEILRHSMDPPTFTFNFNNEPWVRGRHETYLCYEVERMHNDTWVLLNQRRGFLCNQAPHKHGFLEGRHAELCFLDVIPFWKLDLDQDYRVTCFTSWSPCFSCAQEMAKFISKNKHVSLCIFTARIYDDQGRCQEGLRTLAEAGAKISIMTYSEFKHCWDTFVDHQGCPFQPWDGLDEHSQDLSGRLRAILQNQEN
# aDG glyco up: activators of alpha-DG glycosylation, primary screen, uHTS, Pro5-aDG cells, AlphaScreen; hit rate 0.22% among 360,000; alpha-DG glycosylation AlphaScreen (IIH6); 0% Pro5, 100% B10-LARGE cell signal; activation, % at 10 µM;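 active means activation of at least 8% versus controls, or a plate z-score of at least 8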;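 further: Pro5 are CHO cells carrying HIG-tagged alpha-DG that lacks glycosylation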
# PHOSPHO1 block: PubChem AID 1565; recombinant PHOSPHO1, absorbance phosphatase assay; Phosphoethanolamine/phosphocholine phosphatase (Homo sapiens), Q8TCT1; hit rate 1.1% among 290,000; inhibition, % at 13.3 µM; in the data active means inhibition above about 60%
# APOBEC3A inh: APOBEC3A ssDNA deaminase inhibitors, primary screen, selectivity assay for APOBEC3G inhibitor project, biochemical, FAM/TAMRA oligo cleavage fluorescence | recombinant A3A, FAM/TAMRA ssDNA deamination fluorescence | inhibition, % at 20 µM | hit rate 0.41% among 330,000 | AID 493011, 2011;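 active means at least 40% inhibition at 20 µM here, with at most 30% in a related deaminase screen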;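 further: plate controls were A3A with DMSO for no effect and wells lacking A3A enzyme for full effect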
# ALR inh: inhibitors of human ALR sulfhydryl oxidase, primary screen, biochemical, H2O2 detection, HRP-luminol luminescence, single point | FAD-linked sulfhydryl oxidase ALR (Homo sapiens), P55789 | purified ALR, DTT oxidation | hit rate 3.8% among 290,000 | inhibition, % (test concentration not listed);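 active means mean replicate inhibition above about 79%, with every replicate also reaching it, limit read from the data; inconclusive means only one of the two criteria met; inactive means mean below limit and not every replicate reaching it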
# Target sequence (P55789 whole entry, looked up): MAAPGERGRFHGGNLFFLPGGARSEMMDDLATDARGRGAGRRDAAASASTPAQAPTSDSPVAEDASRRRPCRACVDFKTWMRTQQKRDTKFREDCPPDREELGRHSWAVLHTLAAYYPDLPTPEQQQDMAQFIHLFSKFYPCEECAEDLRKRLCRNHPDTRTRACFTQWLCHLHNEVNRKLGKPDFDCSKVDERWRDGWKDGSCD
# A3A conf: APOBEC3A deaminase inhibitors, retest, confirmation, selectivity assay for APOBEC3G inhibitor project, biochemical, single concentration, fluorescence readout; shares compounds with APOBEC3A inh; recombinant A3A, ssDNA deaminase UDG fluorescence assay; inhibition, % at 20 µM; hit rate 63% among 1,400;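 active means inhibition reaching a set limit, 80% of the first screen's cutoff, at 20 µM in any replicate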;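 further: plate controls were DMSO wells with A3A for no effect and wells lacking A3A enzyme for full effect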
# UDG A3A counter: E. coli UDG inhibitors, confirmation, counter-screen for APOBEC3A inhibitor project, biochemical, single concentration, fluorescence, FAM/TAMRA oligo. shares compounds with APOBEC3A inh. UDG counterscreen, FAM/TAMRA uracil oligo fluorescence. 1,000 tested, under 10 active. inhibition, % at 20 µM; call rule not given here
# Numbers without * were called inactive; ? = inconclusive; . = no result shown. Rows were chosen to be rich in hits. Some 5.4% of all compounds tested hit in one or more screens of this group.
SMILES,rCAG binder,APOBEC3G inh,aDG glyco up,PHOSPHO1 block,APOBEC3A inh,ALR inh,others
C[n+]1c(/C=C/c2ccc3c(c2)OCO3)ccc2ccccc21,-7,20,0,16,86*,-1,A3A conf=87*;UDG A3A counter=-2
C[C@H](CO)N1C[C@H](C)[C@@H](CN(C)S(=O)(=O)c2ccccc2F)Oc2ncc(C#Cc3cccnc3)cc2C1=O,4,.,0,.,.,.,
C[n+]1ccccc1Nc1cc([N+](=O)[O-])ccc1N,1,19,0,-19,63*,.,A3A conf=70*;UDG A3A counter=-1
COc1ccc(C=NNC(=O)c2cc(-c3ccc(C)c(C)c3)n[nH]2)cc1OCc1ccccc1,15,.,.,.,.,.,
O=C(NC(=S)Nc1cccc2c(O)cccc12)c1ccco1,15,4,0,2,3,99*,
CCN(CC)C(=O)C1=C(C)N(Cc2ccc(F)cc2)C(=O)C(CC(=O)NCCN2CCOCC2)C1 (configuration not stated),0,.,0,.,.,.,
CCN1CCN(c2ccc(NC(=O)c3ccc(Cl)c(N4CCCC4=O)c3)cc2)CC1,0,8,0,-2,66*,-5,A3A conf=26
CC(=O)Nc1nc2c(ccc3ccccc32)s1,1,9,0,.,49*,-10,A3A conf=13
CC1(C)c2ccccc2-c2nc3ccccc3cc2C1N1CCOCC1 (configuration not stated),6,.,0,.,.,.,
CCCCNC(=O)c1onc(CSc2cc(C)cc(C)c2)c1C(=O)NCCCC,0,11,0,.,2,-7,
Cc1cccc(C)c1NC(=O)C(C)Sc1n[nH]c(-c2ccncc2)n1 (configuration not stated),0,-8,0,45,82*,.,A3A conf=-10;UDG A3A counter=1
COC(=O)C1=C(C)N(Cc2ccccc2)C(=NCCc2cccnc2)N[C@H]1c1ccc(Br)cc1,.,12,2,.,45*,-2,A3A conf=54*;UDG A3A counter=2
O=C(Nc1ccc(Nc2ccccc2)cc1)c1ccc(Cl)cc1,6,-5,0,.,-2,12,
O=C(NC(Cc1ccccc1)c1nc2ccccc2[nH]1)C1CC(=O)N(c2ccc3c(c2)OCCO3)C1 (configuration not stated),-1,21,0,96*,55*,.,A3A conf=4
O=c1c2ccccc2nc(/C=C/c2ccccc2)n1CCc1ccccc1,0,-1,0,-11,0,50,
C#CCSc1ncc(S(=O)(=O)c2ccccc2)c(=O)[nH]1,2,-7,0,11,-5,.,
O=C(NCC(c1ccco1)N1CCOCC1)c1c(F)cccc1F (configuration not stated),-1,-7,0,.,43*,-2,A3A conf=-2;UDG A3A counter=-3
COc1ccc(Cl)cc1NC(=O)c1cccc(-n2cnnn2)c1,1,-14,0,.,48*,.,A3A conf=8;UDG A3A counter=3
Cc1cccc(Cl)c1NC(=O)N(C)c1ccccc1,2,.,.,.,.,.,
CC(=O)c1c(C)cc(C)c(CSc2ccccn2)c1C,-7,15,0,.,59*,-4,A3A conf=58*;UDG A3A counter=1
C[N+]1(CCOC(=O)C2(c3ccccc3)CCCC2)CCCCC1,-1,23,0,-12,64*,1,A3A conf=63*;UDG A3A counter=-3
CC(C)C[C@@H](COCc1ccc([N+](=O)[O-])cc1)N1CCN(C(=O)c2ccc(C(F)(F)F)cc2)CCC1=O,-1,.,0,.,.,.,
CCN(CC)C(=O)C1=C(C)N(Cc2ccc(OC)cc2)C(=O)C(CC(=O)NCCCN(C)C)C1 (configuration not stated),3,.,0,.,.,.,
CC(=O)OCCCn1c(C)[n+](C)c2cc(Cl)c(Cl)cc21,-2,19,0,5,87*,1,A3A conf=73*;UDG A3A counter=2
Cc1cc(C(C)(C)C)nc2[nH]n(-c3ccccc3)c(=O)c12,0,-6,0,5,-4,96*,
SMILES,rCAG binder,APOBEC3G inh,aDG glyco up,PHOSPHO1 block,APOBEC3A inh,ALR inh,others
Cc1ccc(NC(=O)CN(c2ccccc2F)S(C)(=O)=O)cc1,-4,3,0,-15,52*,-2,A3A conf=-2
CN(CC(=O)NCc1cccs1)S(=O)(=O)c1cccc2cccnc12,2,2,0,0,3,94*,
O=C(CNC(=O)c1cccc(F)c1)OCC(=O)N1CCCCC1,2,2,0,-4,41*,.,A3A conf=2
O=C(OCc1cc(=O)n2c(n1)sc1ccccc12)c1ccc(O)cc1O,21,23,0,48,62*,-7,A3A conf=23*;UDG A3A counter=0
COc1ccc(OC)c(NC(=O)CSc2nnc(N)s2)c1,0,-1,0,-34,1,-17,
CCOC(=O)N1CCN(C(=O)C[C@H]2C[C@@]3(C(=O)OC)C(=C[C@H](COCc4ccccc4)O[C@@H]3C)N(Cc3ccco3)C2=O)CC1,2,.,.,.,.,.,
CC(C)N1CC(O)=C(c2ccccc2)C1=N,2,-3,0,7,74*,28,A3A conf=-1;UDG A3A counter=4
CC1=CC(C)(C)[N+](C)(C)c2ccc(C)cc21,-2,12,0,37,45*,2,A3A conf=71*;UDG A3A counter=0
C[C@@H]1CN([C@@H](C)CO)C(=O)c2cc(-c3ccccc3F)cnc2O[C@H]1CN(C)Cc1cccc(F)c1,0,.,0,.,.,.,
Cc1ccccc1-n1nc(-c2ccc(N)cc2)cc1N,9,-6,0,11,-1,?,
CCCCN1CC(O)=C(c2nc3ccccc3[nH]2)C1=N,-3,0,0,26,-2,4,
S=c1[nH]cc(-c2ccc(Cl)cc2)n1Cc1ccccc1,1,-13,0,-33,-10,4,
COC(=O)C1=C(C)N(Cc2ccccc2)C(=NCCc2cccnc2)N[C@H]1c1ccccc1,.,27,1,-19,80*,-21,A3A conf=74*;UDG A3A counter=-3
C[n+]1ccccc1/C=C/c1cc(Br)ccc1O,8,15,0,-18,50*,36,A3A conf=26*;UDG A3A counter=-3
CC(O)/C=C/c1cccc[n+]1C (configuration not stated),2,27,0,84*,60*,-6,A3A conf=80*;UDG A3A counter=6
